Compound activity: PubChem BioAssay, several laboratories
A selection: hits, their analogues and other compounds. The true share with any hit is near 2.9%.
Rtt109 HAT inh – inhibitors of Candida albicans Rtt109/Vps75 histone acetyltransferase; Q5AAJ8; purified Rtt109/Vps75, ThioGlo CoA-SH fluorescence, 4 h; inhibition, % at 34.9 µM; 0.16% of 330,000 active;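 active = inhibition of at least 50% in every replicate; inconclusive = best replicate reaches 50% inhibition but some replicates fall short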
sPLA2-III inh – Blocks human group III sPLA2 activity; 0.56% of 370,000 active; QFRET BODIPY PC-A2 liposome hydrolysis, fluorescence; Q9NZ20; AID 743126; inhibition, % at 12.2 µM;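 active = inhibition above mean plus 3 SD of compounds lying within the high and low control bounds, cut at about 19% in these data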;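 also: 0% = median of test compound wells and 100% = no enzyme DMSO wells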
Target sequence (Q9NZ20 whole entry, looked up): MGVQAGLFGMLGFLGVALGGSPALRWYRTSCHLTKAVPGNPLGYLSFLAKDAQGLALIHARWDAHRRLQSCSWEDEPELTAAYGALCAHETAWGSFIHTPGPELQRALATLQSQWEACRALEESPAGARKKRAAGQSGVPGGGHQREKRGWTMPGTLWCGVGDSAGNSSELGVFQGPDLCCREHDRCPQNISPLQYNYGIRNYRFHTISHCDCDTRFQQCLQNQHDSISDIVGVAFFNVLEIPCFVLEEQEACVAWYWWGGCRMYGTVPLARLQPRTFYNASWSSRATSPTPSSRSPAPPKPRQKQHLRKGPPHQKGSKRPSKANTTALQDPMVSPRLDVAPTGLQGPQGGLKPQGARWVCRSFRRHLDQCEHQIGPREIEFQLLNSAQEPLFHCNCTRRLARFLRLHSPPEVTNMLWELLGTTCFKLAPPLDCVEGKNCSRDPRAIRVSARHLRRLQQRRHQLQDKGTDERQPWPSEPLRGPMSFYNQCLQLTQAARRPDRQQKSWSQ
Myeloid diff 2 – promotes myeloid progenitor differentiation | ER-HoxA9 myeloid progenitors, lysozyme-GFP differentiation, flow cytometry | calls only at 10 µM | 1% of 360,000 active;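 active = normalized GFP-positive differentiation at or above the plate's own cutoff, the solvent-only control mean plus 3 SD; inconclusive = no clear call, values can overlap the other calls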;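 also: cells exposed to compound for four days before flow analysis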
DAGLB inh – blocks human DAGLB lipase activity; 0.059% of 340,000 active; inhibition, % at 5.17 µM; HEK293T DAGLB membrane lysate, EnzChek fluorogenic substrate; Q8NCG7; in the data active = inhibition above about 34%;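 also: 0% = enzyme with vehicle and 100% = wells lacking enzyme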
Cardio protect – modulators protecting cardiomyocytes from myocardial damage. 0.63% of 360,000 active. H9c2 cardiomyocytes, H2O2 injury protection, ATPLite, 2 h. protection from H2O2 cell death, % at 20 µM;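 active = compounds giving at least 50% protection of heart cells from peroxide-induced death in the single-dose screen, raw or plate-pattern-corrected value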;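 also: 0% = DMSO wells with peroxide and 100% = DMSO wells without peroxide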
ABHD5 PLIN5 PPI – ABHD5-PLIN5 protein interaction inhibition | Split G. princeps luciferase complementation, luminescence, 4 h | inhibition, % at 4 µM | 0.78% of 360,000 active | Q00G26+Q8WTS1;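 active = inhibition above the mean inhibition across every tested compound plus 3 SD, cut at about 22% in these data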;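 also: 0% = DMSO only wells and the 100% control is not disclosed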
Active calls of the source: *.

CCN1C(=O)C(=CC=CN(C)c2ccccc2)SC1=S was read as sPLA2-III inh -2.9, Myeloid diff 2 active, DAGLB inh -53.9, Cardio protect -5.2 and ABHD5 PLIN5 PPI -19.1.
Screening O=C(/C=C/c1ccccc1)C1=C(O)C(=O)N(CCO)C1c1ccc2c(c1)OCO2 (centres undefined) returned Rtt109 HAT inh 2.8, sPLA2-III inh -6.7, Myeloid diff 2 inactive, DAGLB inh 0.2, Cardio protect 12.0 and ABHD5 PLIN5 PPI 6.3.
Screening CCn1c(NCc2ccc(N(C)C)cc2)nc2ccccc21 returned Rtt109 HAT inh 0.4, sPLA2-III inh 8.7, Myeloid diff 2 inactive, DAGLB inh -6.0, Cardio protect -10.0 and ABHD5 PLIN5 PPI 14.9.
Screening Cc1ccc(-c2nnc(SCC(=O)NNC(=O)COc3cccc(C)c3)n2C)cc1 returned Rtt109 HAT inh -0.8, sPLA2-III inh -9.5, Myeloid diff 2 inactive, DAGLB inh 4.0, Cardio protect 0.5 and ABHD5 PLIN5 PPI 0.8.
`C[C@H]1CN([C@@H](C)CO)C(=O)CCCn2cc(nn2)CO[C@@H]1CN(C)S(=O)(=O)c1ccc(Oc2ccccc2)nc1` gave sPLA2-III inh 4.2, Myeloid diff 2 active, DAGLB inh -2.7, Cardio protect -0.7 and ABHD5 PLIN5 PPI 2.7.
`CC(C)C[C@H]1CNC(=S)N1C[C@H]1CCCN1C[C@H](Cc1ccccc1)N1C[C@H](Cc2ccc(O)cc2)N(CC2CCCCCC2)C1=S` gave sPLA2-III inh -3.3, Myeloid diff 2 active, Cardio protect -15.5 and ABHD5 PLIN5 PPI 4.4.
`CC(C)Cc1ccc(S(=O)(=O)N2CCOCC2)cc1` gave Rtt109 HAT inh -5.8, sPLA2-III inh -7.6, Myeloid diff 2 inactive, DAGLB inh 1.9, Cardio protect -1.0 and ABHD5 PLIN5 PPI -2.5.
`CCN1C(=O)/C(=C/c2nc3ccccc3c(=O)n2-c2ccccc2)c2ccccc21` gave Rtt109 HAT inh 11.1, sPLA2-III inh -0.2, DAGLB inh 3.4, Cardio protect 50.9* and ABHD5 PLIN5 PPI 2.1.
Screening COc1cccc(CNc2ccc([N+](=O)[O-])cc2Cl)c1O returned Rtt109 HAT inh 9.9, sPLA2-III inh -49.5, Myeloid diff 2 inactive, DAGLB inh 2.6, Cardio protect -15.7 and ABHD5 PLIN5 PPI 4.3.
`CN(CC(=O)Nc1cccc(F)c1)C(=O)CCc1nc2ccccc2c(=O)[nH]1` gave Rtt109 HAT inh 5.2, sPLA2-III inh 5.1, Myeloid diff 2 inactive, DAGLB inh 3.4, Cardio protect 65.4* and ABHD5 PLIN5 PPI -6.9.
Screening Cc1ccc(-c2nc3c(Cl)cc(C(F)(F)F)cn3c2Cc2ccccc2C(F)(F)F)cc1 returned sPLA2-III inh -18.9, Myeloid diff 2 inactive and ABHD5 PLIN5 PPI -3.7.
Screening COc1ccc(CNS(=O)(=O)CCNCc2ccco2)cc1 returned Rtt109 HAT inh -3.9, sPLA2-III inh 17.7, Myeloid diff 2 inactive, DAGLB inh -1.6, Cardio protect 7.1 and ABHD5 PLIN5 PPI -1.4.
CCC(C)(NC(=O)c1ccc(=O)[nH]c1)C(=O)NC1CCCC1 (centres undefined) was read as Rtt109 HAT inh -10.7, sPLA2-III inh -1.6, Myeloid diff 2 inactive, DAGLB inh 0.0, Cardio protect -1.2 and ABHD5 PLIN5 PPI -10.1.
`O=C1CN(C(=O)c2ccccc2)c2ccccc2N1` gave Rtt109 HAT inh -11.6, sPLA2-III inh 6.2, Myeloid diff 2 inactive, DAGLB inh -0.9, Cardio protect 0.1 and ABHD5 PLIN5 PPI 1.5.
Screening CCCC1=NN2C(=N)/C(=C\c3cc(C)n(-c4cc(C)cc(C)c4)c3C)C(=O)N=C2S1 returned Rtt109 HAT inh -4.2, sPLA2-III inh -18.9, Myeloid diff 2 inactive, DAGLB inh 7.4, Cardio protect -6.6 and ABHD5 PLIN5 PPI 10.2.
CCC1CC(=O)CCN1S(=O)(=O)c1ccc(C)cc1 (centres undefined) was read as Rtt109 HAT inh -1.6, sPLA2-III inh 1.8, Myeloid diff 2 inactive, DAGLB inh -5.1, Cardio protect 4.7 and ABHD5 PLIN5 PPI 1.0.
O=C(O)c1cc(-c2cccnc2)nc2ccc(Br)cc12 was read as Rtt109 HAT inh 4.5, sPLA2-III inh -2.6, Myeloid diff 2 active, DAGLB inh 2.0, Cardio protect -0.2 and ABHD5 PLIN5 PPI -2.5.
`CC1CCCCN1c1nc(-c2ccncc2)nc2ccccc12` (centres undefined) gave Rtt109 HAT inh -3.6, sPLA2-III inh 0.5, Myeloid diff 2 active, DAGLB inh -1.8, Cardio protect -3.7 and ABHD5 PLIN5 PPI -6.8.
Oc1c(Cl)cc(Cl)cc1/C=N/Nc1ncc(Br)cn1 was read as Rtt109 HAT inh 0.6, sPLA2-III inh 1.8, Myeloid diff 2 inconclusive, DAGLB inh -0.5, Cardio protect 58.6* and ABHD5 PLIN5 PPI -5.4.
Cc1cc2ccccn2c1C(C[N+](=O)[O-])c1ccc(N(C)C)cc1 (centres undefined) was read as sPLA2-III inh 5.4, Myeloid diff 2 inactive, DAGLB inh 2.0, Cardio protect 12.7 and ABHD5 PLIN5 PPI 23.1*.
Screening Clc1ccc(C=Cc2ccccn2)cc1 returned Rtt109 HAT inh 6.1, sPLA2-III inh -2.4, Myeloid diff 2 inactive, DAGLB inh -4.2, Cardio protect -9.7 and ABHD5 PLIN5 PPI -4.0.
`CN(C)C(=O)C1C2NC(=S)N(c3cccc(Cl)c3)C1(C)Oc1ccc(Cl)cc12` (centres undefined) gave Rtt109 HAT inh 7.1, sPLA2-III inh -1.4, Myeloid diff 2 inactive, DAGLB inh 0.3, Cardio protect 56.5* and ABHD5 PLIN5 PPI 6.2.
Screening O=c1[nH]nc(CNc2ccc(OC(F)(F)F)cc2)c2ccccc12 returned Rtt109 HAT inh -1.8, sPLA2-III inh 8.1, Myeloid diff 2 inactive, DAGLB inh 3.3, Cardio protect 38.0 and ABHD5 PLIN5 PPI -7.3.
For Cc1ccc(-c2cc(-c3ccco3)c3c(N)c(C(=O)NN)oc3n2)cc1 the results were Rtt109 HAT inh 4.2, sPLA2-III inh -11.6, Myeloid diff 2 active, DAGLB inh -5.2, Cardio protect 29.8 and ABHD5 PLIN5 PPI -11.5.
Screening Cc1cccc(Cn2nc(C)cc2NC(=O)Cn2cc([N+](=O)[O-])cn2)c1 returned Rtt109 HAT inh 4.3, sPLA2-III inh -3.9, Myeloid diff 2 inactive, DAGLB inh 0.2, Cardio protect -3.3 and ABHD5 PLIN5 PPI -0.2.
`Cc1cc(C(=O)Nn2c(-c3ccncc3)nc3ccccc3c2=O)ccc1[N+](=O)[O-]` gave Rtt109 HAT inh -10.2, sPLA2-III inh -3.6, Myeloid diff 2 inactive, DAGLB inh -2.2, Cardio protect 0.3 and ABHD5 PLIN5 PPI 1.5.
